52 molecules from PubChem BioAssay AID624351 (Southern Research Specialized Biocontainment Screening …, 2012) can be followed below.

In all, about 2,400 compounds went through this assay and about 1,400 (58%) were called active. So high a share suggests a set chosen from earlier hits. Some of the results follow. A number with no mark means an inactive call.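 The calls were made as follows: active = inhibition of 30% or more at any tested dose; inconclusive = primary hits over the limit that were never retested; inactive = the rest.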

A word on the IC50: it is the concentration that inhibits the measured activity by half. Broadly, the inhibition is the relative decrease from the control value, in per cent.

The nature of this experiment: coupled detection enzyme interference, dose response, artefact control for MgcRacGAP inhibitor project, biochemical, coupled enzyme counter-screen (AID 624351).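 Also: signal is the ADP detection kit reading of free GDP without any GAP enzyme.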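 As to inhibition: 0% = median positive control wells and 100% = median negative control wells.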 Conditions: ADP Hunter coupled enzyme counter-screen, fluorescence, no MgcRacGAP; series mostly up to 80 µM; inhibition: at the top concentration. (In general: A counterscreen serves to expose hits that act by an unwanted route or on another target.)
For `COc1cc(/C=C(/NC(=O)c2ccccc2)C(=O)Nc2ccc(O)cc2)c([N+](=O)[O-])cc1OC`, the IC50 is 58 µM (active).

Consider `CCOC(=O)c1c(N)sc2c(O)c(Br)ccc12`, for which the concentration for half-maximal inhibition (IC50) is 58.1 µM (active).

Take `Cc1cc(NC(=O)c2sc3ccccc3c2O)no1`: the IC50 is 74.8 µM (active).

On to `NCC[C@H](O)C(=O)N[C@@H]1C[C@H](N)[C@@H](O[C@H]2O[C@H](CN)[C@@H](O)[C@H](O)[C@H]2O)[C@H](O)[C@H]1O[C@H]1O[C@H](CO)[C@@H](O)[C@H](N)[C@H]1O`, for which the “inhibition” value is 0.86%.

`S=C(NCc1ccco1)NCc1ccco1`: the “inhibition” value was 1.64%.

Turning to `COc1cccc(Nc2ccc(N3CCCCC3)cc2)c1OC`, the IC50 was 8.89 µM (active).

Turning to `CCc1c(C)nc(N2CCN(c3ccc(OC)cc3)CC2)[nH]c1=O`, the “inhibition” value was 24.9%.

Consider `Cn1c(=O)[nH]c(=O)c2c1[nH]c(=S)n2CCCc1ccccc1`, for which the half-maximal inhibitory concentration (IC50) is 15.2 µM (active).

As for `Cc1ccc(OCCN2CCN(C)CC2)c([N+](=O)[O-])c1`, the “inhibition” value is 19.3%.

On to `CN(C)c1ccc(NS(=O)(=O)c2cc(Cl)ccc2Cl)cc1`, for which the 50% inhibitory concentration (IC50) was 50 µM (active).

`COc1cc(/C(C)=N/NC(=O)C(O)(c2ccccc2)c2ccccc2)ccc1O`: the IC50 is 79.7 µM (active).

Turning to `COc1cc(/C=N/NC(=O)c2nonc2C)ccc1O`, the IC50 was 25.6 µM (active).

Take `S=c1[nH]nc(-c2ccncc2)n1/N=C/c1ccccc1`: the IC50 was 39.6 µM (active).

As to `Cc1cc(=O)oc2c(O)c(O)ccc12`, the IC50 is 28.8 µM (active).

Consider `O=C(O)c1cc(N2N=C(C(F)(F)F)/C(=C/C=C/c3ccco3)C2=O)ccc1Cl`, for which the “inhibition” value is 12.8%.

Consider `COC(=O)c1[nH]c2ccc(Cl)cc2c1NC(=O)Oc1ccccc1`, for which the half-inhibitory concentration (IC50) is 18.5 µM (active).

With `CCOC(=O)c1c(NC(=O)CN(C)C2CCN(C)CC2)sc(C(=O)Nc2ccccc2)c1C`, the “inhibition” value was 23.1%.

`O=S(=O)(/N=S1\CC=CCN1S(=O)(=O)c1ccccc1)c1ccccc1` (configuration not stated): the “inhibition” value is 3.75%.

For `COc1cc(/C=N/NC(=O)CNC(=O)c2cccs2)ccc1O`, the IC50 is 38.4 µM (active).

As for `CCN1CCN(Cc2ccc(NC(=O)c3ccc(C)c(/C=C/c4cnc(Nc5cc(N6CCNCC6)nc(C)n5)cn4)c3)cc2C(F)(F)F)CC1`, the “inhibition” value was -0.63%.

Turning to `COc1ccc2c(c1)Sc1ccccc1N2`, the IC50 is 34.1 µM (active).

For the molecule `COc1cc(/C=N/NC(=O)CNc2n[nH]c(=O)[nH]c2=O)ccc1O`, the half-maximal inhibitory concentration (IC50) is 39.7 µM (active).

Take `COc1ccc(C2NC(=O)C(C#N)=C(S)N2c2cccc(C)c2)cc1OC` (configuration not stated): the “inhibition” value was 3.49%.

As for `COc1cccc(CNCc2ccco2)c1O`, the “inhibition” value was 14.1%.

On to `Nc1cc(C(F)(F)F)ccc1N1CCOCC1`, for which the IC50 was 30.2 µM (active).

As for `CC1=NN(c2ccc(C(=O)O)cc2)C(=O)/C1=C\c1ccc(OC(=O)c2cccs2)cc1`, the “inhibition” value was 1.5%.

On to `COc1cc(/C=C/C(=O)OCC(=O)N(C)Cc2ccccc2)ccc1O`, for which the IC50 is 34.7 µM (active).

With `Cc1nc(Nc2ccc(O)cc2)c2c3c(sc2n1)CCCC3`, the half-maximal inhibitory concentration (IC50) was 27.9 µM (active).

As to `C=CCn1c(N/N=C/c2ccc(O)cc2)nc2ccccc2c1=O`, the IC50 was 66.7 µM (active).

`CN=c1scc(C)n1/N=C/c1cc(Br)c(O)c(OC)c1`: the concentration for half-maximal inhibition (IC50) is 12.6 µM (active).

As for `O=c1oc2cc(O)ccc2c2oc3cc(O)ccc3c12`, the half-inhibitory concentration (IC50) was 54.1 µM (active).

With `CC(C)c1ccc(NC(=O)CNCC(c2ccccc2)N(C)C)cc1` (configuration not stated), the “inhibition” value is 18.8%.

On to `CCOc1cc(/C=C(\C#N)C(=O)NCC2CCCO2)ccc1O` (configuration not stated), for which the half-maximal inhibitory concentration (IC50) was 49.7 µM (active).

For `CC1CN(CCCCN2C(=O)c3ccccc3C2=O)CC(C)O1` (configuration not stated), the “inhibition” value was 16.3%.

Take `O=C(N/N=C/c1ccc(O)cc1)Nc1cccc2nsnc12`: the half-inhibitory concentration (IC50) is 61.4 µM (active).

For the molecule `CCOc1ccc(N)cc1OC`, the IC50 was 43.1 µM (active).

Take `Nc1cc(Cc2ccccc2)ccc1O`: the half-inhibitory concentration (IC50) was 24.1 µM (active).

In the case of `CN(C)c1ccc(C=c2c3ccccc3n3c2cc(-c2ccc(Cl)cc2)[n+]3C)cc1`, the “inhibition” value was 23.3%.

As for `CN(C)c1ccc(N=Cc2nc(-c3ccccc3)oc2OC(=O)c2ccccc2)cc1`, the “inhibition” value is 12%.

Take `COc1ccc(O/C(=N\S(=O)(=O)c2ccccc2)c2ccccc2)cc1`: the IC50 was 46.1 µM (active).

As for `O=C(CNC(=O)c1ccccc1Br)N/N=C/c1ccc(O)cc1`, the half-maximal inhibitory concentration (IC50) is 54.3 µM (active).

`COc1ccc(Br)cc1CN1CCC(N2CCCC2)CC1`: the “inhibition” value was 23.7%.

Regarding `Cc1nc(Cc2nnc(SCC(=O)N3CCN(c4ccc(O)cc4)CC3)o2)cs1`, the IC50 was 30.6 µM (active).

Turning to `O=C(Nc1ccccc1Cl)Oc1ccc(-c2ccccc2)cc1`, the IC50 was 14.1 µM (active).

Regarding `O=C(O)c1cc(O)c2c(c1)[C@@H]([C@H]1c3cc(C(=O)O)cc(O)c3C(=O)c3c(O[C@@H]4O[C@H](CO)[C@@H](O)[C@H](O)[C@H]4O)cccc31)c1cccc(OC3O[C@H](CO)[C@@H](O)[C@H](O)[C@H]3O)c1C2=O` (some centres not stated), the “inhibition” value is -39.8%.

Take `Cc1cc(OCCCCCN2CCCC2)ccc1Cl`: the “inhibition” value is 16.7%.

As to `Cc1ccc(S(=O)(=O)c2cc(Nc3ccccc3)ccc2O)cc1`, the IC50 is 68 µM (active).

As to `CC(CN1CCN(Cc2ccccc2)CC1)c1ccccc1` (configuration not stated), the “inhibition” value is -2.98%.

For the molecule `COc1ccc(/C=N\NC(=O)c2ccc(=O)[nH]n2)cc1O`, the concentration for half-maximal inhibition (IC50) was 26 µM (active).

In the case of `Oc1ccc(NC(=S)Nc2ccccc2)cc1`, the concentration for half-maximal inhibition (IC50) is 55.5 µM (active).

Regarding `COc1ccc(NCc2nnc(SCC(=O)Nc3ccccc3OC)o2)cc1`, the “inhibition” value is 24.1%.

`CC1=NN(c2ccccc2)C(=O)C1/C=C1\NC(=S)NC1=O` (configuration not stated): the “inhibition” value was 27.2%.
